An excerpt weighted towards active compounds, which were near 2.9% of everything screened.
LDHA block – qHTS assay for inhibitors of human lactate dehydrogenase. AID 1347041, 2019. purified LDHA, NADH/diaphorase-resazurin fluorescence; hits give low values. 0.15% of 480,000 active. L-lactate dehydrogenase A chain (Homo sapiens), P00338. activity change, % (values are at about 110 or 230 µM); in the data active = activity change below about -30%; inconclusive = mostly about -25% to -30%
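Remaining NADH was detected by diaphorase (0.133 mg/mL) converting 37 µM resazurin to fluorescent resorufin, read at 0 and 20 minutes. The preceding 5-minute room-temperature reaction used 2 nM LDHA, 0.2 mM sodium pyruvate and 0.06 mM NADH at pH 7.4.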
GLP1R inv ag – qHTS of GLP-1 Receptor Inverse Agonists (Inhibition Mode); Glucagon-like peptide 1 receptor (Homo sapiens), P43220; Potency, µM (highest dose often 38.3 µM), most hits filed as inhibitors; HEK293 GLP-1R CRE-luciferase, luminescence, 24 h; GLP-1R form is constitutively active; AID 624417, 2012; 1.6% of 410,000 active; also: nearly all actives have a fitted effect of over 55% in size
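Cells are plated, allowed 12 hours at 37 deg C, then treated with compounds for 24 hr before luciferase detection reagent is added and luminescence is read after 12 min at room temperature. The HEK293 line carries constitutively active GLP-1R with a cAMP-responsive reporter.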
HEK293 tox – qHTS of GLP-1 Receptor Inverse Agonists: Cytotox Screen | 0.13% of 410,000 active | Potency, µM (top dose mostly 38.3 µM), most hits filed as inhibitors | AID 624418, 2012 | HEK293 cAMP-luciferase reporter cells, luminescence, 24 h;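 also: loss of luciferase light is scored as toxicity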
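Step one: seed cells (200 cells/uL, DMEM with 10% Nu serum, 1% pen-strep). Step two: 12-hour incubation at 37 deg C. Step three: pin 23 nL compound, incubate 24 hr. Step four: add luciferase reagent, read luminescence 12 min later.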
GLP-1R agonist – qHTS of GLP-1 Receptor Agonists | Glucagon-like peptide 1 receptor (Homo sapiens), P43220 | 0.007% of 380,000 active | HEK293 GLP-1R CRE-luciferase, luminescence, 4-6 h; cells express a hypersensitive GLP-1R form | Potency, µM (top dose mostly 45.6 µM), usual class: activators
ClpP mod – qHTS Assay for Activators of ClpP; AID 651965, 2013; ATP-dependent Clp protease proteolytic subunit (Bacillus subtilis (strain 168)), P80244; 1.9% of 340,000 active; Potency, µM (highest dose often 57.5 µM); purified B. subtilis ClpP, FRET peptide cleavage, 20 min; active = well fitted falling curve with a large enough effect; inconclusive = small, poorly fitted or top-dose-only effect; inactive = no such curve, though single readings can be large or run the other way; also: the source files actives as falling curves though it sought activators and does not explain the sign; nearly all actives have a fitted effect of over 65% in size
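FRET quenching reversal measured ClpP activation: 10 microg/mL B. subtilis ClpP at pH 8 with the FRET-FV decapeptide, read at 430 nm after 320 nm excitation. The 20-min minus 0-min signal was scaled between DMSO/no-enzyme wells and ADEP (5.8 microM final).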
p53 reactivator – qHTS assay for re-activators of p53 using a Luc reporter. H1299 p53-A138V BP100-luciferase reporter, luminescence, 24 h. Potency, µM (titrated, usually from 92.2 µM), actives largely listed as activators. 0.063% of 320,000 active. AID 504706, 2011; also: nearly all actives have a fitted effect of over 45% in size
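p53-null H1299 cells stably carrying temperature-sensitive p53-A138V and a BP100-luciferase reporter were pinned with compounds (4-point, 1:5 series) and held 24 hrs at 37 deg C. Luminescence was read 10 min after detection reagent.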
Each line names hits and unclear results; the compound was inactive in the other large screens. Unless noted, calls follow the shape of the dose curve; as a rule, active = well fitted curve in the direction sought with a large enough effect; inconclusive = small, poorly fitted or top-dose-only effect, or another doubt; inactive = no such curve, though single readings can be large; an effect the other way counts as inactive or inconclusive.

Cc1ccc(OCC(=O)Nc2ccc(C(=O)Nc3ccccc3C(=O)O)cc2)cc1C	none (no result: p53 reactivator)
CCOC(=O)NN1C(=O)c2ccccc2NC1c1ccc(OC)cc1 (configuration not stated)	ClpP mod 32µM
Cc1ccc(C)c(C(=O)Nc2cc(C)nn2-c2nc(C)cc(C)n2)c1	GLP1R inv ag inconclusive, HEK293 tox 1.8µM, ClpP mod inconclusive
CS(=O)(=O)NC(=O)c1ccc(F)c(F)c1	none (no result: GLP1R inv ag, HEK293 tox, GLP-1R agonist, ClpP mod, p53 reactivator)
O=C(CSc1nc(Cl)nc2nc[nH]c12)Nc1cccc(Cl)c1	LDHA block -35 (no result: GLP1R inv ag, HEK293 tox, GLP-1R agonist, ClpP mod, p53 reactivator)
OC(COCC(F)(F)C(F)(F)C(F)(F)C(F)F)Cn1c2ccc(Cl)cc2c2cc(Cl)ccc21 (configuration not stated)	GLP1R inv ag 1.78µM, HEK293 tox inconclusive
COc1ccc(OC)c(-n2c(C)ccc2-c2ccc(S(C)(=O)=O)cc2)c1	ClpP mod 28µM
COc1ccc(-c2nc(-c3ccccc3)nc(Cl)c2C#N)cc1	ClpP mod 31.6µM
CN1CCC(=NNC(=O)C(=O)NC2CCCC2)CC1	ClpP mod 31.6µM
COc1ccc(C(CNC(=O)c2cccc(NS(=O)(=O)c3ccc(C)c(F)c3)c2)N(C)C)cc1 (configuration not stated)	GLP1R inv ag 11.2µM (no result: ClpP mod)
O=S(=O)(c1ccc(F)cc1)N1CCc2ccccc2C1	none (no result: p53 reactivator)
COc1ccccc1C(=O)NCCC(=O)NCC(c1ccccc1)N(C)C (configuration not stated)	none
Cc1ccccc1N1Cc2ccccc2C1=O	none (no result: p53 reactivator)
CCOC(=O)c1c(C)[nH]c(C)c1S(=O)(=O)N1CCN(c2cccc(C(F)(F)F)c2)CC1	GLP1R inv ag 5.62µM, HEK293 tox inconclusive (no result: GLP-1R agonist, p53 reactivator)
CC1=C(c2ccc(C)cc2)S(=O)(=O)N(Cc2ccc(C(=O)Nc3ccccc3C)cc2)C1=O	GLP1R inv ag inconclusive (no result: GLP-1R agonist, p53 reactivator)
COc1ccc(-c2cc(C(=O)Oc3ccc([N+](=O)[O-])cc3)c3ccccc3n2)cc1	HEK293 tox inconclusive, ClpP mod 28µM
O=C(NCc1cccn1Cc1ccc(F)cc1)Nc1ccc(F)cc1F	none (no result: GLP1R inv ag, HEK293 tox, GLP-1R agonist, ClpP mod, p53 reactivator)
CC(=NNC(=S)N1CCN(C2CCCCCC2)CC1)c1ccccn1	HEK293 tox 0.32µM (no result: p53 reactivator)
O=C(COC(=O)c1cccs1)c1ccc(-c2ccccc2)cc1	none (no result: GLP1R inv ag, HEK293 tox, GLP-1R agonist, ClpP mod, p53 reactivator)
COC(=O)c1ccc2c(=O)n(CCCCCC(=O)NCc3ccccc3)c(=O)[nH]c2c1	ClpP mod inconclusive
O=C1CCCN1CCCNc1ncnc2c1[nH]c1ccc(Cl)cc12	GLP-1R agonist inconclusive, ClpP mod 25.1µM
C=CCNC(=S)N/N=C/c1ccc(C(C)(C)C)cc1	GLP1R inv ag 3.5µM, HEK293 tox inconclusive (no result: ClpP mod)
Cc1ccc(C(=O)NCCCNC(=O)COc2ccc(C)c(C)c2)cn1	none (no result: ClpP mod)
C=CCNC(=O)c1scc2c1CCCC2	none
COc1cc(C(=O)Nc2cc3c4c(c2)CC(=O)N4CCC3)cc(OC)c1OC	ClpP mod 16µM
CC(NC(=O)Nc1nnc(C(F)(F)F)s1)(C(F)(F)F)C(F)(F)F	GLP1R inv ag 4.47µM, HEK293 tox inconclusive
CN(C(=O)c1ccc(OC2CCN(Cc3ccccn3)CC2)cc1)C1CCCCC1	GLP1R inv ag inconclusive
Cc1ccccc1Cn1c(=O)c2c(nc3n2CCCN3Cc2ccccc2)n(C)c1=O	GLP1R inv ag 3.2µM (no result: p53 reactivator)
CC(NC(=O)CN(C)CC(=O)Nc1ccc(Cl)c(C(F)(F)F)c1)c1ccccc1 (configuration not stated)	GLP1R inv ag 10µM
NC(=O)c1ccccc1N=Cc1cccc(O)c1	none (no result: GLP1R inv ag, HEK293 tox, GLP-1R agonist, ClpP mod, p53 reactivator)
CC1(C)CC(=O)C2=C(C1)c1c(ccc3ccccc13)NC2c1ccc(Br)o1 (configuration not stated)	GLP1R inv ag inconclusive, ClpP mod 13µM
COc1ccc2oc(C(=O)OCC(=O)N(Cc3ccccc3)C(C)C)c(C)c2c1	GLP1R inv ag 11µM, ClpP mod 32µM
c1ccc(CCSc2nccn2-c2ccccc2)cc1	GLP1R inv ag inconclusive, p53 reactivator inconclusive
O=C1CCCN1CCCn1cnc2c([nH]c3ccc(F)cc32)c1=O	ClpP mod inconclusive
COc1ccc(-c2oc(NC(=O)CCl)c(C#N)c2-c2ccc(OC)cc2)cc1	GLP1R inv ag 2.2µM, HEK293 tox inconclusive
Cn1ncc(Cl)c1C(=O)N1CCN(c2ccccc2)CC1	none
O=c1[nH]c(=S)[nH]c2c1C(c1ccc(Br)cc1)c1c([nH]c(=S)[nH]c1=O)O2	LDHA block -76.5 (no result: ClpP mod)
CCN(CC)CCCN(Cc1cc2ccc(C)c(C)c2[nH]c1=O)C(=O)NC1CCCCC1	HEK293 tox inconclusive, ClpP mod 28µM
CCCCCn1c(=O)[nH]c2cc(C(=O)NCCCN(CC)CC)ccc2c1=O	GLP1R inv ag inconclusive, ClpP mod 28µM
COc1ccc(-c2cc(C(F)(F)F)nc(NCc3ccc(F)cc3)n2)cc1	GLP1R inv ag inconclusive (no result: p53 reactivator)
Fc1ccc(NC(=S)Nc2cc(-c3ccccc3)[nH]n2)cc1Cl	GLP1R inv ag inconclusive, HEK293 tox 13µM (no result: ClpP mod)
COC(=O)c1nn(-c2ccccc2)c(Cl)c1/C=N/OCc1c(Cl)cccc1Cl	none (no result: p53 reactivator)
O=C(CSc1nc(Cl)nc2nc[nH]c12)Nc1cccc(F)c1	none (no result: GLP1R inv ag, HEK293 tox, GLP-1R agonist, ClpP mod, p53 reactivator)
Cc1ccc(S[C@@H](CCN2CC[C@H](NC(=O)OCc3ccccc3)CCC2=O)c2ccccc2)cc1	GLP1R inv ag inconclusive
C/C(=N\NC(=O)c1csc(C)c1C)c1ccc(C)s1	p53 reactivator inconclusive
Fc1cccc(Cn2cc(C(=S)N3CCOCC3)c3ccccc32)c1	GLP1R inv ag inconclusive
COc1ccc(-c2nsc(C(=O)N(c3ccc(F)cc3)C(C(=O)NC3CCCC3)c3ccc(OC)cc3)c2N)cc1 (configuration not stated)	GLP1R inv ag inconclusive, ClpP mod 15.8µM
CCCC(O)(c1ccccc1)C(CN1CCOCC1)c1ccccc1 (configuration not stated)	GLP1R inv ag inconclusive
